# Data as given in the supplement of paper PMC7380943.
# Where a name gives a salt, the structure may show the parent alone. ± gives the standard deviation of the averaged measurements.
# How the values were obtained:
# [1] = test system: CLZ3 (HCA2 human fibroblast dual HR-NHEJ reporter); experiment: NHEJ repair efficiency (GFP+ cells) relative to control (log10 fold); higher = more non-homologous end joining; conditions: 5 µM; doxycycline 0.5 ug/mL
# [2] = test system: CLZ3 (HCA2 human fibroblast dual HR-NHEJ reporter); experiment: HR repair efficiency (tdTomato+ cells) relative to control (log10 fold); higher = more homologous recombination; conditions: 5 µM; doxycycline 0.5 ug/mL
# 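Throughout, for HR repair efficiency (tdTomato+ cells) relative to control: compound given one day before doxycycline, which switches on I-SceI endonuclease expression to create double-strand breaks within the integrated reporter.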
# 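Throughout, for NHEJ repair efficiency (GFP+ cells) relative to control: compound given one day ahead of doxycycline, which switches on I-SceI endonuclease to cut the chromosomally integrated reporter and create DSBs.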
SMILES,NHEJ repair efficiency (log10) [1],HR repair efficiency (log10) [2]
O=c1c(-c2ccc(O)cc2)coc2cc(O)cc(O)c12 [Genistein],-0.0971,-0.179
C[N+]1(C)CCCC1C(=O)O (configuration not stated) [Stachydrine Hydrochloride],-0.0485,0.12
COc1cc(C[C@@H](CO[C@@H]2O[C@H](CO)[C@@H](O)[C@H](O)[C@H]2O)[C@H](CO[C@@H]2O[C@H](CO)[C@@H](O)[C@H](O)[C@H]2O)Cc2ccc(O)c(OC)c2)ccc1O [Secoisolariciresinol Diglycoside],0.00786,0.0805
OCCc1ccc(O)c(O)c1 [Hydroxytyrosol],0.0571,0.228
O=C(/C=C/c1ccc(O)c(O)c1)O[C@H]1[C@H](O)C[C@](O)(C(=O)O)C[C@H]1O [Cryptochlorogenic Acid],0.102,0.168
CC(=O)O[C@H]1CC(=O)OC(C)(C)[C@@H]2CC(=O)[C@]3(C)[C@H](CC[C@@]4(C)[C@@H](c5ccoc5)OC(=O)[C@H]5O[C@]543)[C@@]12C [Nomilin],-0.276,-0.226
C/C=C/C#CC#C[C@@H](O)[C@@H](/C=C/CCCO)O[C@@H]1O[C@H](CO)[C@@H](O)[C@H](O)[C@H]1O [Lobetyolin],0.048,0.131
COc1cc2c(c(OC)c1OC)-c1c(cc3c(c1OC)OCO3)C[C@H](C)[C@@](C)(O)C2 [Schizandrol B],-0.0319,-0.132
C=C(C)[C@@H]1CC[C@]2(C(=O)O)CC[C@]3(C)[C@H](CC[C@@H]4[C@@]5(C)CC[C@H](O)C(C)(C)[C@@H]5CC[C@]43C)[C@@H]12 [Betulinic acid],0.0052,0.0512
COC(=O)C1=CO[C@@H](O[C@@H]2O[C@H](CO)[C@@H](O)[C@H](O)[C@H]2O)[C@@H]2C(CO)=CC[C@H]12 [Geniposide],-0.0355,0.172
CC(=O)CCc1ccc(O)cc1 [Raspberry Ketone],-0.163,-0.0897
O=C(/C=C/c1ccc(O)c(O)c1)O[C@@H]1C[C@](O)(C(=O)O)C[C@@H](O)[C@H]1O [Chlorogenic Acid],0.0025,-0.132
CC1(C)CC[C@]2(C(=O)O)CC[C@]3(C)C(=CC[C@@H]4[C@@]5(C)CC[C@H](O)[C@@](C)(CO)[C@@H]5CC[C@]43C)[C@@H]2C1 [Hederagenin],-0.021,-0.0988
CC1(C)CCC2(CO)C(=C3C=CC4C5(C)CCC(OC6OC(COC7OC(CO)C(O)C(O)C7O)C(OC7OC(CO)C(O)C(O)C7O)C(O)C6O)C(C)(CO)C5CCC4(C)C3(C)CC2O)C1 (configuration not stated) [Clinopodiside A],-0.0569,0.0428
O=C(O)/C=C/c1ccc(O)cc1 [P-Coumaric Acid],0.1,0.212
CC[C@]12CCCN3CCc4c(n(c5ccccc45)[C@@](O)(C(=O)OC)C1)[C@@H]32 [Vincamine],0.104,0.0346
O=C(O)C1=CO[C@@H](O[C@@H]2O[C@H](CO)[C@@H](O)[C@H](O)[C@H]2O)[C@@H]2C(CO)=CC[C@H]12 [Geniposidic acid],-0.068,-0.00169
COc1cc2c(cc1OC)-c1cc3ccc(OC)c(OC)c3c[n+]1CC2 [Palmatine hydrochloride],0.0374,0.0612
O=C(O)c1cc(O)c2c(c1)[C@@H]([C@H]1c3cc(C(=O)O)cc(O)c3C(=O)c3c(O[C@@H]4O[C@H](CO)[C@@H](O)[C@H](O)[C@H]4O)cccc31)c1cccc(O[C@@H]3O[C@H](CO)[C@@H](O)[C@H](O)[C@H]3O)c1C2=O [Sennoside B],-0.162,0.0301
CC(CC(=O)C[C@@H](C)[C@H]1CC(=O)[C@@]2(C)C3=C(C(=O)C[C@]12C)[C@@]1(C)CC[C@H](O)C(C)(C)[C@@H]1C[C@@H]3O)C(=O)O (some centres not stated) [Ganoderic Acid B],0.0835,0.0793
COc1cc(C(=O)OCCCCNC(=N)N)cc(OC)c1O [Leonurine],-0.042,0.0155
O=c1cc(-c2ccc(O)c(-c3c(O)cc(O)c4c(=O)cc(-c5ccc(O)cc5)oc34)c2)oc2cc(O)cc(O)c12 [Amentoflavone],0.0928,0.0831
CC(C)=C1C/C=C(\C)CC/C=C(\C)CC1=O [Germacrone],0.0003,-0.103
CC(/C=C/C=C(\C)C(=O)O[C@@H]1O[C@H](CO)[C@@H](O)[C@H](O)[C@H]1O)=C\C=C\C=C(C)\C=C\C=C(/C)C(=O)O[C@@H]1O[C@H](CO[C@@H]2O[C@H](CO)[C@@H](O)[C@H](O)[C@H]2O)[C@@H](O)[C@H](O)[C@H]1O [Crocin Ii],-0.0199,0.0485
Cn1cnc2c1c(=O)[nH]c(=O)n2C [Theobromine],-0.0855,0.141
C=CCc1ccc(O)c(-c2cc(CC=C)ccc2O)c1 [Magnolol],0.0133,0.105

SMILES,NHEJ repair efficiency (log10) [1],HR repair efficiency (log10) [2]
COc1cc(-c2oc3cc(O)cc(O)c3c(=O)c2O[C@@H]2O[C@H](CO)[C@@H](O)[C@H](O)[C@H]2O[C@@H]2O[C@@H](C)[C@H](O)[C@@H](O)[C@H]2O)ccc1O [Isorhamnetin 3-O-Neohesperoside],-0.0528,-0.0275
O=C(O)C(O)c1ccccc1 (configuration not stated) [Mandelic Acid],0.0554,0.105
C/C=C(/C)C(=O)O[C@H]1[C@@H](OC(=O)CC(C)C)c2c(ccc3ccc(=O)oc23)OC1(C)C [Praeruptorin E],-0.0864,-0.0529
OC[C@H]1O[C@@H](Oc2cc3c(O)cc(O)cc3[o+]c2-c2ccc(O)c(O)c2)[C@H](O)[C@@H](O)[C@@H]1O [Cyanidin3-o-glucoside],-0.035,0.142
COC(=O)C1=CO[C@@H](O[C@@H]2O[C@H](CO)[C@@H](O)[C@H](O)[C@H]2O)[C@@H]2[C@H](C)O[C@@H](O)C[C@H]12 [Morroniside],0.0778,0.186
O=c1c(O)c(-c2ccc(O)cc2O)oc2cc(O)cc(O)c12 [Morin],0.0612,0.0351
CC1(C)CC[C@]2(C(=O)O)CC[C@]3(C)C(=CC[C@@H]4[C@@]5(C)CC[C@H](O)C(C)(C)[C@@H]5CC[C@]43C)[C@@H]2C1 [Oleanolic Acid],0.0316,0.133
O=C(/C=C/c1ccc(O)c(O)c1)OC[C@H]1O[C@@H](OCCc2ccc(O)c(O)c2)[C@H](O)[C@@H](O)[C@@H]1O [Calceolarioside B],-0.0242,0.193
COc1ccc(CCO[C@@H]2O[C@H](CO[C@@H]3OC[C@H](O)[C@H](O)[C@H]3O)[C@@H](OC(=O)/C=C/c3ccc(O)c(OC)c3)[C@H](O[C@@H]3O[C@@H](C)[C@@H](O)[C@@H](O)[C@H]3O)[C@H]2O)cc1O [Angoroside C],0.0985,0.3
CC1(C)CC[C@]2(C(=O)O[C@@H]3O[C@H](CO)[C@@H](O)[C@H](O)[C@H]3O)CC[C@]3(C)C(=CC[C@@H]4[C@@]5(C)CC[C@H](O[C@@H]6O[C@H](C(=O)O)[C@@H](O)[C@H](O)[C@H]6O[C@@H]6O[C@H](CO)[C@@H](O)[C@H](O)[C@H]6O)C(C)(C)[C@@H]5CC[C@]43C)[C@@H]2C1 [Chikusetsusaponin V],0.0351,0.0384
COC(=O)c1ccccc1O[C@@H]1O[C@H](CO[C@@H]2OC[C@@H](O)[C@H](O)[C@H]2O)[C@@H](O)[C@H](O)[C@H]1O [Gaultherin],-0.0565,-0.122
CC1(C)CC[C@]2(C(=O)O)CCC3=C([C@@H](CCl)C[C@@H]4[C@@]5(C)C[C@H](O)[C@H](O)[C@@](C)(C(=O)O)[C@@H]5CC[C@@]34C)[C@@H]2C1 [Tenuigenin],0.0402,0.0517
COc1ccc(-c2cc(=O)c3c(O)cc(O)c(-c4cc(-c5cc(=O)c6c(O)cc(OC)cc6o5)ccc4OC)c3o2)cc1 [Sciadopitysin],0.0652,0.234
COc1cc2c(cc1OC)[C@H]1[C@@H](C)c3ccc(OC)c(OC)c3CN1CC2 [Corydaline],-0.196,-0.191
C[C@@H]1CCCCCCCCCCCCC(=O)C1 [Muscone],0.1,0.229
C=CC1=C(C)/C(=C/c2[nH]c(Cc3[nH]c(/C=C4\NC(=O)C(C)=C4C=C)c(C)c3CCC(=O)O)c(CCC(=O)O)c2C)NC1=O [Bilirubin],-0.0874,-0.0828
CC1(C)C2CCC1(C)C(O)C2 (configuration not stated) [Borneol],0.0116 ± 0.059,0.0372 ± 0.12
Nc1ncnc2c1ncn2[C@@H]1O[C@H](CO)[C@@H](O)[C@H]1O [Adenosine],-0.0785,-0.0239
COc1c(O)cc2occ(-c3ccc(O)cc3)c(=O)c2c1O [Tectorigenin],-0.0657,-0.129
O=C[C@H](O)[C@@H](O)[C@H](O)[C@H](O)CO[C@H]1O[C@H](CO[C@H]2O[C@H](CO)[C@H](O)[C@H](O)[C@H]2O)[C@H](O)[C@H](O)[C@H]1O [Manninotriose],0.0359,0.0215
CCCCCCCCC[C@H](O)CC(=O)CCc1ccc(O)c(OC)c1 [10-Gingerol],0.0104,0.0717
CC[C@H](CC[C@@H](C)[C@H]1CC[C@H]2[C@@H]3CC=C4C[C@@H](O)CC[C@]4(C)[C@H]3CC[C@]12C)C(C)C [β-Sitosterol],0.038,0.098
C[C@@]12C[C@@]3(O)O[C@@H](O1)[C@]1(COC(=O)c4ccccc4)[C@H]3C[C@@]12O[C@@H]1O[C@H](CO)[C@@H](O)[C@H](O)[C@H]1O [Paeoniflorin],0.122,0.213
C=C(C)[C@@H]1CC[C@]2(C(=O)O)CC[C@]3(C)[C@H](CC[C@@H]4[C@@]5(C)CCC(=O)C(C)(C)[C@@H]5CC[C@]43C)[C@@H]12 [Liquidambaric Acid],-0.0687,0.0487
C=C(C)[C@@H]1CC[C@]2(C(=O)O[C@@H]3O[C@H](CO[C@@H]4O[C@H](CO)[C@@H](O[C@@H]5O[C@@H](C)[C@H](O)[C@@H](O)[C@H]5O)[C@H](O)[C@H]4O)[C@@H](O)[C@H](O)[C@H]3O)CC[C@]3(C)[C@H](CC[C@@H]4[C@@]5(C)CC[C@H](O[C@@H]6OC[C@H](O)[C@H](O)[C@H]6O[C@@H]6O[C@@H](C)[C@H](O)[C@@H](O)[C@H]6O)[C@@](C)(CO)[C@@H]5CC[C@]43C)[C@@H]12 [Anemoside B4],-0.0464,0.0526
